# In the library only some 19% were active in any assay of this set; here they are far more common.
# TDP1 cell CPT: growth inhibition of DT40 Tdp1-/-;hTDP1 cells with camptothecin (screen for TDP1 inhibitors). chicken DT40 Tdp1-/-;hTDP1 cells + 20 nM CPT, ATP luminescence, 48 h. Potency, µM (titrated, usually from 46.2 µM), for inactives: at the top dose activity change, negative = growth inhibition, most hits filed as inhibitors. hit rate 12% among 420,000. AID 686979; also: potency is read from the fitted curve at half-maximal effect; % is scaled to controls: 0 for no effect and ±100 for the full control effect; nearly all actives have a fitted effect of over 55% in size
#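 Chicken DT40 Tdp1-/- cells stably complemented with human TDP1 were seeded at 400 cells/well in medium containing 20 nM camptothecin, exposed to pin-transferred compounds, and grown at 37 °C for at least 48 hr. Viability was read as ATP luminescence.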
# IL1B secr inh: inhibitors of inflammasome signaling (IL-1 beta secretion); THP-1 LPS/ATP IL-1B secretion, AlphaLISA, 16 h; hits give low values; activity change, % at 57.5 µM; hit rate 4.7% among 360,000; AID 743279; in the data active = activity change below about -50%; inconclusive = mostly about -30% to -49%; also: % is scaled to controls: 0 for no effect and ±100 for the full control effect
#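 THP-1 cells pretreated 1 hr with compounds (up to 57.5 uM final), then stimulated with LPS (250 ng/mL final) plus ATP (1.25 mM final); secreted IL-1B measured by AlphaLISA after 16 hr, decreased signal indicating inhibition.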
# TGFb SMAD3 inh: inhibitors of TGF-b signaling; HepG2 CAGA-GFP TGF-b/SMAD3 reporter, GFP fluorescence, 18 h; TGF-beta stimulated, 500 pg/mL final; Potency, µM (series often up to 46.1 µM), for inactives: at the highest dose activity, negative = inhibition, hits mostly inhibitors; hit rate 1.2% among 410,000; AID 588855; also: potency is read from the fitted curve at half-maximal effect; % is scaled to controls: 0 for no effect and ±100 for the full control effect; nearly all actives have a fitted effect of over 65% in size
#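 Smad-responsive CAGA-GFP expression was quantified in HEPG2 cells exposed to compounds and 500 pg/mL final TGF-beta for 18 h at 37 degrees C; unstimulated wells defined full inhibition.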
# DT40 TDP1 no CPT: qHTS for Inhibitors of human tyrosyl-DNA phosphodiesterase 1 (TDP1): qHTS in cells in absence of CPT; Potency, µM (doses to about 46.2 µM), for inactives: top-dose activity change, negative = growth inhibition, hits mostly inhibitors; DT40 Tdp1-/- hTDP1 cells, no CPT, ATP luminescence, 48 h; hit rate 15% among 420,000; also: potency is read from the fitted curve at half-maximal effect; % is scaled to controls: 0 for no effect and ±100 for the full control effect; nearly all actives have a fitted effect of over 55% in size
#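 Chicken DT40 Tdp1-/- cells complemented with human TDP1, screened without camptothecin (DMSO vehicle only), 400 cells/well. Compounds pin-transferred, cells incubated at 37 °C for at least 48 hr. Growth read as ATP-dependent luminescence (CellTiter-Glo, 30 min at RT).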
# TDP1 block: inhibitors of human tyrosyl-DNA phosphodiesterase TDP1 | Q9NUW8 | Potency, µM (highest dose often 130 µM), inactives show top-dose activity change, negative = inhibition, usual class: inhibitors | recombinant TDP1, AlphaScreen DNA substrate cleavage | hit rate 0.28% among 350,000; also: potency is read from the fitted curve at half-maximal effect; % is scaled to controls: 0 for no effect and ±100 for the full control effect; nearly all actives have a fitted effect of over 40% in size
# Target sequence (Q9NUW8 whole entry, looked up): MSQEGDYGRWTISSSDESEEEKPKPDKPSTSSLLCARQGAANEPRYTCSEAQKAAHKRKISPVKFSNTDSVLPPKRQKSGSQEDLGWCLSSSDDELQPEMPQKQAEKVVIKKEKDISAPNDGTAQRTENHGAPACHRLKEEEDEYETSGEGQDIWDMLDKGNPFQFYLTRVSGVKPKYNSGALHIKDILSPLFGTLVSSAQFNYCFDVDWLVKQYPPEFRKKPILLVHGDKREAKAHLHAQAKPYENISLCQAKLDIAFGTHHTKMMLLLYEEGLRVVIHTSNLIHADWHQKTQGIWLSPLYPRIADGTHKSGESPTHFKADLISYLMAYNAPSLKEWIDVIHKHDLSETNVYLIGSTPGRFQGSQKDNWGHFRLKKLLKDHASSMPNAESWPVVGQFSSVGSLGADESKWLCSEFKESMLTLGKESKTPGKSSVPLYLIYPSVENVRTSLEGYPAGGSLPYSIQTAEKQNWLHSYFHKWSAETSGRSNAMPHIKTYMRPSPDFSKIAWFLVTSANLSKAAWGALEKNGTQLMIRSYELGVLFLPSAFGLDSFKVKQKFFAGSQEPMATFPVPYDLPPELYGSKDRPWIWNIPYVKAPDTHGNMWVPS
#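 Tdp1 1 nM final; 15 min RT w/ cpd; substrate 15 nM, 5 min; beads 10 ug/ml, 10 min; AlphaScreen read. Neg ctrl: no enzyme.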
# HepG2 viability: HepG2 cytotoxicity, counter-screen for TGF-b inhibitors | Potency, µM (series often up to 46.1 µM), without a hit: at the highest dose activity change, negative = cytotoxicity, usual class: cytotoxic | HepG2 CAGA-GFP viability, ATP luminescence, 18 h | AID 588856 | hit rate 0.76% among 410,000; also: potency is read from the fitted curve at half-maximal effect
#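 HepG2 CAGA-GFP cells (1000/well, DMEM with 1% FBS) received compound, then TGF-beta at 500 pg/mL final, and were incubated 18 hours at 37 degrees C. Viability was read by CellTiter-Glo luminescence. Media-only wells were set as complete cell-killing and DMSO as no toxicity.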
# * = called active by the depositor; u = inconclusive; x = no result shown; [ ] = remark or other dose. Unless noted, calls follow the shape of the dose curve; as a rule, active = well fitted curve in the direction sought with a large enough effect; inconclusive = small, poorly fitted or top-dose-only effect, or another doubt; inactive = no such curve, though single readings can be large; an effect the other way counts as inactive or inconclusive.
SMILES,TDP1 cell CPT,IL1B secr inh,TGFb SMAD3 inh,DT40 TDP1 no CPT,TDP1 block,HepG2 viability
COc1ccc(NS(=O)(=O)c2ccc(NC(=O)C3CCCO3)cc2)cc1 (centres undefined),u,26,8%,u,7%,-25%
CCOC(=O)c1[nH]c2ccccc2c1NC(=O)c1ccc(C)c(C)c1,-18%,x,-21%,u,-3%,-35%
CN1CCCc2ccccc21,-1%,x,2%,-14%,x,2%
O=C1C2C(c3ccccc3)CC=CC2C(c2ccc3ccccc3c2)N1Cc1ccccc1 (centres undefined),x,x,-29%,x,9%,-38%
Cc1nn2c(N3CCOCC3)cc(C(C)C)nc2c1-c1ccccc1,u,-13,-12%,-18%,x,4%
COCCN1CCN(c2cc(-c3ccccc3)nc3cc(-c4cccc(F)c4)nn23)CC1,8.2µM*,-79*,u,9.2µM*,-7%[56.1 µM],-35%
N/C(=N\OC(=O)Cc1ccc([N+](=O)[O-])cc1)c1cccc(Br)c1,26%,-82*,11%,2%,3%,-1%
S=C1NC[C@H](CC2CCCCC2)N1CC1CCCCC1,21µM*,0,u,23µM*,5%,-22%
CC(=O)c1ccc(-c2c(C3C4C=CCC(C)C4C(=O)N3Cc3ccccc3)ccc3ccccc23)cc1 (centres undefined),x,x,-28%,x,9%,-18%
Cc1ccc(CSc2cn(CC(=O)N3CCCC3)c3ccccc23)cc1,16µM*,x,u,16µM*,3%,-35%
c1ccc2c(NCC3CCCO3)nc(N3CCOCC3)nc2c1 (centres undefined),-4%,11,-1%,1%,-2%,2%
COc1ccc(-c2csc(NC(=O)CSc3nnnn3C)n2)c(OC)c1,-11%,-10,-27%,-13%,6%[0.505 µM],-26%
O=C(NCCS(=O)(=O)N1CCN(c2ccc(F)cc2)CC1)C12CC3CC(CC(C3)C1)C2,18µM*,-19,-16%,16µM*,x,-30%
Cc1ccc(-c2cc3ncc4c(n3n2)-c2cc(Cl)ccc2OC4)cc1,0%,x,10%,-10%,2%,3%
CCN(CC)c1ccc(/C=C/c2cc(-c3ccccc3)c3ccccc3n2)cc1,-51%,34,51%,26µM*,x,3%
O=[N+]([O-])c1ccccc1N/N=C\c1ccccc1Cl,-17%,-3,-17%,-16%,0%,3%
COC(=O)c1ccc(NC(=O)C(c2ccccc2)N2Cc3ccccc3C2=O)cc1 (centres undefined),u,x,u,u,-1%,-18%
COc1ccc(NC(=O)c2c(NC(=O)c3cccc(C)c3)sc3c2CCCC3)cc1,-1%,x,-2%,-14%,x,1%
COc1ccc(Cl)cc1NC(=O)CCNC(=O)Cn1ccc2ccccc2c1=O,-5%,5,u,u,-4%,-25%
Brc1ccc(OCCCCCN2CCOCC2)cc1,3%,-59*,5%,-6%,-7%,-3%
O=C(Nc1ccc2ccccc2c1)c1ccccc1O,13µM*,-69*,u,10µM*,x,-38%
O=C(N/N=C1/C[C@@H](O)[C@@H](O)[C@@H]2[C@@H]3C(=O)N(C4CCCCC4)C(=O)[C@H]3CC[C@H]12)OCc1ccccc1,x,x,x,x,11%[21 µM],x
COc1c(C(=O)Nc2ccc(Cc3ccncc3)cc2)ccc2ccccc12,u,-14,u,23µM*,8%,-12%
CC(C)(Oc1ccc(Cl)cc1)C(=O)NC1CCN(Cc2ccccc2)CC1,u,u,-1%,18µM*,-2%,-7%
Cc1nc(NC(=O)c2ccccc2)sc1C1(C)CC(c2c(Cl)cccc2Cl)=NO1 (centres undefined),23µM*,38,u,u,5%,-9%
SMILES,TDP1 cell CPT,IL1B secr inh,TGFb SMAD3 inh,DT40 TDP1 no CPT,TDP1 block,HepG2 viability
CCn1c(CNC(=O)c2cccc(C)c2)nnc1SCC(=O)NC1=NCCS1,2%,19,1%,u,x,-4%
O=C(CSc1nnc2sc3ccccc3n12)NCc1ccco1,u,31,-9%,13µM*,9%,4%
Cc1cccc(Cn2nnc(C(=O)Nc3cc(C)ccc3C)c2N)c1,29µM*,x,-14%,18µM*,0%,-18%
COc1ccc(NC(=O)c2cc(-c3ccc(F)cc3OC)n[nH]2)c(OC)c1,16µM*,x,27%,15µM*,x,-16%
O=C(N/N=C/c1cccnc1)c1cc2ccccc2o1,-3%,-7,0%,-22%,5%,-11%
CC(C)(CCc1ccccn1)C(=O)C(CCc1ccccn1)CCc1ccccn1,u,-55*,-12%,u,x,1%
O=C(Cc1ccc(F)cc1)Nc1cc(S(=O)(=O)N2CCOCC2)ccc1N1CCCCC1,u,20,3%,23µM*,x,-8%
CN1CC(=O)N(CC(=O)Nc2cccc(S(=O)(=O)N3CCOCC3)c2)C1=O,17%,-9,0%,-25%,0%,6%
CN(Cc1ccccc1)S(=O)(=O)c1ccc(Cl)c(C(=O)N2CCC(C(N)=O)CC2)c1,23µM*,26,16%,10µM*,1%,0%
CC[C@@H](C)[C@@H](N)C1=N[C@H](C(=O)N[C@@H](CC(C)C)C(=O)N[C@@H](CCC(=O)O)C(=O)N[C@@H](C(=O)N[C@@H]2CCCCNC(=O)[C@@H](CC(N)=O)NC(=O)[C@@H](CC(=O)O)NC(=O)[C@@H](Cc3cnc[nH]3)NC(=O)[C@@H](Cc3ccccc3)NC(=O)[C@@H]([C@H](C)CC)NC(=O)[C@@H](CCCN)NC2=O)[C@@H](C)CC)CS1,11%,x,x,-12%,x,x

# High-throughput results (PubChem)
